A selection: hits, their analogues and other compounds. The true share with any hit is near 9.9%.
MCF10A rereplic: A quantitative high throughput screen for small molecules that induce DNA re-replication in MCF 10a normal breast cells. MCF 10A DNA re-replication, Hoechst nuclear intensity, 48 h. Potency, µM (top dose mostly 46.1 µM), inactives show at the top dose activity, positive = re-replication, usual class: activators. 350,000 compounds, 2.9% hits. AID 624296, 2012; note: potency is the fitted concentration of half-maximal effect; % of control where 0% means no effect; nearly all actives have a fitted effect of over 50% in size
KB-V1 cytotox: qHTS assay for MDR1-selective chemotherapeutics: Primary screen using the drug-selected MDR subline cells KB-V1. 400,000 compounds, 3.4% hits. Potency, µM (top dose mostly 46.1 µM), usual class: cytotoxic. AID 1347076, 2019. KB-V1 MDR cells viability, CellTiter-Glo, 72 h; note: potency is the fitted concentration of half-maximal effect; % is set by controls: 0 for no effect and ±100 for the full control effect; nearly all actives have a fitted effect of over 60% in size
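Cells of the MDR subline KB-V1 are plated, dosed with compound at multiple concentrations, and incubated 72 h at 37 degrees C; CellTiter-Glo is then added and luminescence read after 10 min.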
IL1B secr inh: qHTS for Inhibitors of Inflammasome Signaling: IL-1-beta AlphaLISA Primary Screen | activity change, % at 57.5 µM | 360,000 compounds, 4.7% hits | THP-1 LPS/ATP IL-1B secretion, AlphaLISA, 16 h; hits give low values | AID 743279, 2014; in the data active = activity change below about -50%; inconclusive = mostly about -30% to -49%; note: % is set by controls: 0 for no effect and ±100 for the full control effect
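Secreted IL-1B measured by AlphaLISA bead assay after 16 h compound exposure of THP-1 cells; compounds (final up to 57.5 uM) added 1 h before LPS (250 ng/mL) and ATP (1.25 mM) stimulation; lower signal means less secretion.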
SW480 rereplic: A quantitative high throughput screen for small molecules that induce DNA re-replication in SW480 colon adenocarcinoma cells; SW480 DNA re-replication, Hoechst DNA content imaging, 48 h; Potency, µM (doses to about 46.1 µM), without a hit: at the top dose re-replication activation, hits mostly activators; 340,000 compounds, 1.8% hits; AID 624297, 2012; note: potency is the fitted concentration of half-maximal effect; % of control where 0% means no effect; nearly all actives have a fitted effect of over 55% in size
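Image-based DNA-content assay: after two days of treatment, nuclei were labelled with the DNA dye Hoechst and imaged, and hits were compounds raising the count of nuclei showing high fluorescence intensity.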
KB-3-1 tox: qHTS assay for MDR1-selective chemotherapeutics: Primary screen using the parental adenocarcinoma cell KB-3-1; KB-3-1 viability, CellTiter-Glo ATP luminescence, 72 h; Potency, µM (top dose mostly 46.1 µM), usual class: cytotoxic; 400,000 compounds, 1.4% hits; note: potency is the fitted concentration of half-maximal effect; % is set by controls: 0 for no effect and ±100 for the full control effect; nearly all actives have a fitted effect of over 60% in size
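KB-3-1 cells, DMEM (no phenol red) + 10% FBS; compound by pin transfer, 72 h, 37 °C. Readout: CellTiter-Glo luminescence after 10 min. Data normalized, curve-fitted.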
The depositor's hits bear a star; i = inactive; ? = inconclusive; / = not tested or not shown; [ ] = dose if it differs, or a comment. Unless noted, calls come from the whole dose curve; as a rule, active = well fitted curve in the direction sought with a large enough effect; inconclusive = small, poorly fitted or top-dose-only effect, or another doubt; inactive = no such curve, though single readings can be large; an effect the other way counts as inactive or inconclusive.

SMILES	MCF10A rereplic	KB-V1 cytotox	IL1B secr inh	SW480 rereplic	KB-3-1 tox
COc1cc2sc3ccc(C#CC4(O)CCCCC4)cc3c(=O)c2cc1OC	9.2µM*	i	0.0	?	i
Cc1cc2c(NCc3ccccc3)ncnc2s1	-1.6%	i	?	0.6%	?
COc1ccccc1N1CCN(C(=S)Nc2cccc(C)c2)CC1	16.4µM*	?	-14.0	?	?
NC(Cc1ccc(C(F)(F)F)cc1)c1csc(Nc2ccc(S(N)(=O)=O)cc2)n1 (stereo unspecified)	/	i	?	/	i
CC(=O)c1c(N2CCOCC2)nc2ccc(Cl)cc2c1-c1ccccc1	14.6µM*	i	-0.1	-10.7%	i
Nc1c2c(nc3ccccc13)CCCC2	?	i	-17.9	?	i
NS(=O)(=O)c1cccc(NC(=O)COC(=O)/C(=C/c2cccs2)c2cccs2)c1	?	i	-93.2*	-3.6%	i
COc1ccc(-n2cc(-c3ccccc3)c3c(N4CCOCC4)ncnc32)cc1	152.6%	16.4µM*	-146.3*	20.2%	i
CCOC(=O)CN1CCc2c(C)nc3c(-c4ccc(OC)c(OC)c4)cnn3c21	?	8.2µM*	12.3	?	i
CN1CCN(c2nc(-c3ccccc3O)nc3ccccc23)CC1	-2.4%	i	2.7	?	i
Cc1ccc(S(=O)(=O)N2CCN(Cc3cc4c(cc3Br)OCCO4)CC2)cc1	?	i	15.0	-7.4%	3.66µM*
COC(=O)C1=CN(c2ccc(Oc3ccccc3)cc2)C(N)=C(C#N)C1c1cccc(F)c1 (stereo unspecified)	/	i	-0.1	/	i
CC(C)=CCN1CCN(Cc2c[nH]c3ccccc23)CC1CCO (stereo unspecified)	0.6%	i	2.7	3.9%	i
CCOC(=O)c1c(C)[nH]c(C)c1C(=O)COC(=O)/C=C/c1cccc(F)c1	-2.5%	i	-14.7	4.0%	i
CC(/C=C/c1ccc(N(C)C)cc1)=N\N=C1\NC(=O)CC(C(=O)Nc2ccccc2)S1 (stereo unspecified)	11.6µM*	i	-22.2	?	i
CC(C)N1C/C(=C/c2ccsc2)C(=O)/C(=C/c2ccsc2)C1	8.2µM*	?	-95.6*	9.2µM*	14.6µM*
COc1ccc(NC(=O)c2sc3nc4c(cc3c2N)CCCCCC4)cc1OC	/	i	/	/	i
Cc1oc2c(c1C(=O)N1CCC(C)CC1)C(=O)c1ccccc1C2=O	18.0%	18.4µM*	152.4	11.6µM*	20.6µM*
CCOc1cc(CNc2ccc(O)cc2)ccc1OCc1ccc(Cl)cc1	/	i	/	/	i
COc1cc(CNCc2ccccn2)ccc1OCc1ccc(Cl)cc1	?	i	-57.2*	3.8%	i
CCC(=O)Nc1ccc(F)c(Cl)c1	9.3%	i	7.4	1.0%[9.22 µM]	i
CCOC(=O)C1=C(C)NC(C)=C(C(=O)OC)C1c1cccc([N+](=O)[O-])c1 (stereo unspecified)	15.9%	i	-1.0	10.6%	i
Cc1ccc(S(=O)(=O)NCCC(=O)Nc2ccc(Cl)c(Cl)c2)cc1C	16.3%	?	-10.9	-0.3%	i
CCCCn1c(SCC(=O)NC(C)CC)nc2ccc(N3CCOCC3)cc2c1=O (stereo unspecified)	-0.1%	3.26µM*	-5.0	-9.1%	i
O=C(NCC(c1ccco1)N1CCc2ccccc2C1)c1ccc(Cl)c([N+](=O)[O-])c1 (stereo unspecified)	?	i	-82.6*	0.6%	i
COC(=O)N1CCc2c(sc(NC(=O)C3=COCCO3)c2C#N)C1	2.06µM*	?	3.6	1.46µM*	2.31µM*
N#C/C(=C\c1ccccc1[N+](=O)[O-])C(=O)NC1CCCCC1	?	i	-71.5*	?	?
